# In PubChem BioAssay AID651820 (National Center for Advancing Translational Sciences (NCATS), 2012):
# Hit rate of the full screen: of about 340,000 compounds, about 12,000 (3.5%) were called active. Where a call stands in place of a potency, no number is given. Another 18% or so got no clear call; they are omitted. For the sample, actives were picked, then their nearest neighbours and some compounds at random. Some compounds were tested as several samples or in several runs, with calls that do not always agree. Unmarked numbers belong to inactive results. Calls follow the shape of the dose curve; as a rule, active = well fitted inhibition curve with a large enough effect; inconclusive = small, poorly fitted or top-dose-only effect, or another doubt; inactive = no such curve, though single readings can be large or run the other way.
# Assay: qHTS Assay for Inhibitors of Hepatitis C Virus (HCV)
# Settings: Huh7.5.1 HCVcc-Cre infection, luciferase reporter, 44 h; series mostly up to 41.8 µM
# Summary of the method: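 Seed cells (1,000/well) for 4 h; treat with compound and infect with HCVcc-Cre, moi about 0.5. Incubate 44 h, then detect luciferase activity.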
# Potency is read from the fitted curve at half-maximal effect.
Structure (SMILES),Potency,"activity change, negative = inhibition"
CN(C)S(=O)(=O)c1cccc(NC(=O)Cc2ccsc2)c1,inactive,–
CSc1ccccc1C(=O)OCC(=O)N1CCN(C(C)=O)CC1,inactive,–
O=C(CSc1nccn1-c1cccc(F)c1)NC1CCCC1,inactive,–
CN(CC(=O)Nc1ccccc1Cl)C(=O)c1ccccc1SCC(=O)N1CCCC1,inactive,–
N=c1n(CCc2ccccc2)c2ccccc2n1Cc1ccccc1F,12.6 µM (active),–
O=C(c1ccc(Cl)c(S(=O)(=O)N2CCCCC2)c1)N1CCCCCC1,inactive,–
O=C(CC1SC(N2CCOCC2)=NC1=O)Nc1ccccc1F (stereo unspecified),inactive,–
COc1ccc(CCNC2=C(Cl)C(=O)N(Cc3ccccc3)C2=O)cc1OC,12.6 µM (active),–
COc1ccc(CNC(=O)COC(=O)c2sccc2C)cc1OC,inactive,–
COc1cc(C=O)c(Br)cc1OCC(=O)NCc1ccccc1,inactive,–
Cc1nnc(NC(=O)c2ccc3nccnc3c2)s1,inactive,–
O=C(NC1=CC(=O)c2ccccc2C1=O)c1ccccc1,6.31 µM (active),–
COc1ccc(C)cc1NC(=O)CN1c2cccc3cccc(c23)S1(=O)=O,inactive,–
CCC(C)c1ccc(NC(=O)COC(=O)C2CCCC2)cc1 (stereo unspecified),inactive,–
Cc1ccc(CNC(=O)c2ccc3c(c2)S(=O)(=O)c2ccccc2C3=O)cc1,inactive,–
CN(Cc1ccccc1)C(=O)COC(=O)/C=C/c1ccc2c(c1)OCO2,inactive,–
CCC(C)NC(=O)c1ccc(NC(=O)CC2SC(N3CCCCC3)=NC2=O)cc1 (stereo unspecified),inactive,–
Clc1c(OCCCn2ccnc2)ccc2ccccc12,14.1 µM (active),–

Structure (SMILES),Potency,"activity change, negative = inhibition"
Cc1nn(-c2ncccn2)c2c1C(=O)CC(C)(C)C2Br (stereo unspecified),inactive,–
COc1cccc(CNC(=O)COC(=O)CN2C(=O)NC3(CCCCC3C)C2=O)c1 (stereo unspecified),inactive,–
O=C(NCC(c1ccco1)N1CCc2ccccc2C1)c1ccccc1Cl (stereo unspecified),inactive,–
O=C(Nc1ccccc1Cl)/C(Cl)=C(\Cl)S(=O)c1ccccc1 (stereo unspecified),11.2 µM (active),–
O=C(Nc1ccccc1)Nc1nc2ccccc2s1,inactive,–
CC(CN1CCOCC1)OC(=O)c1ccc(Cl)cc1Cl (stereo unspecified),inactive,–
COc1ccc2[nH]c3c(c2c1)CCN1C(=O)C(CC(=O)NCCc2ccccn2)C[C@H](C(=O)N2CCOCC2)[C@@]31C (stereo partly specified),inactive,–
CN(C)[C@@H]1C(=O)C(C(N)=O)=C(O)[C@@]2(O)C(=O)C3=C(O)c4c(O)ccc(Cl)c4[C@@H](O)[C@H]3C[C@@H]12,2.82 µM (active),0.778% [at 8.37 µM]
CC1(C)C[C@H]2C3=CCC4[C@@]5(C)CC[C@H](O)[C@](C)(CO)C5CC[C@@]4(C)[C@]3(C)C[C@@H](O)[C@@]2(CO)[C@@H](O)[C@@H]1O (stereo partly specified),inactive,–
CCCS(=O)(=O)N1CCC(CCOc2ccccc2)(C(=O)OCC)CC1,inactive,–
O=C(c1ccc(F)cc1)N1CCC(C(=O)N2CCN(S(=O)(=O)c3ccccc3Br)CC2)CC1,inactive,–
CCCCn1c(N)c(N(CCC(C)C)C(=O)c2ccc(COc3ccccc3)o2)c(=O)[nH]c1=O,inactive,–
CC1CN(Cc2ccccc2)C(=S)NC1=O (stereo unspecified),inactive,–
COc1ccc(/C=C2/CCCc3ccccc3C2=O)cc1,inactive,–
COc1ccc2nc(NC(=O)NC3CCCCC3)sc2c1,inactive,–
N#CC1(NC(=O)COC(=O)CSc2ccc(F)cc2)CCCCC1,inactive,–
Cc1cc(=O)n2nc(N3CCC(C(=O)Nc4c(F)c(F)c(F)c(F)c4F)CC3)sc2n1,inactive,–
